Source: PubChem BioAssay
HSP90 refold inh: HSP90 inhibitors, primary screen, cell lysate, luminescence; Heat shock protein HSP 90 (rabbit reticulocyte lysate; luciferase refolding); Rabbit reticulocyte lysate, luciferase refolding luminescence, 3 h; inhibition, % at 5.6 µM; actives 0.91% (n = 290,000); AID 1789, 2009;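 active = inhibition above the screen-wide mean plus 3 SD, computed separately per campaign, cut at about 16% in these data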;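 note: 0% = DMSO wells and 100% = 60 µM geldanamycin wells; inhibitors lower the luminescence because luciferase stays unfolded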
TROY signal inh: inhibitors of TROY-driven NF-kB signaling, primary screen, Q293 LMP1-TROYcd cells, NF-kB luciferase, uHTS; Q293 LMP1-TROYcd NF-kB luciferase reporter, 4 h; inhibition, % at 10 µM; actives 0.98% (n = 360,000); AID 1347056, 2019;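 active = compounds whose plate-normalised and pattern-corrected inhibition of the luciferase reporter signal at the single screening dose is 50% or more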
LMP1 NFkB inh: EBV LMP1-driven NF-kappaB luciferase reporter inhibitors, primary screen, cell-based, luminescence, single point. LMP1-induced NF-kappaB luciferase reporter cells. inhibition, % at 12.5 µM. actives 0.69% (n = 350,000). AID 504558, 2011; in the data active = inhibition above about 41%;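 note: 0% = neutral control wells and 100% = reference inhibitor control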
TWEAK Fn14 block: inhibitors of TWEAK-Fn14 signaling, primary screen, luciferase reporter cells, uHTS | TWEAK-stimulated Fn14 reporter cells, luciferase luminescence, 8 h | inhibition, % at 10 µM | actives 2% (n = 360,000) | AID 1159606, 2016; in the data active = inhibition above about 50%
HSF-1 act: HSF-1 activators, primary screen, NIH3T3-HGL cells, MG132 stress, luminescence, single point | actives 1.7% (n = 300,000) | activation, % at 9 µM | NIH3T3-HGL HSF-1 luciferase reporter, 8 h; 100% = twice DMSO control signal;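 active = mean replicate activation of at least 50% with a set share of replicates each reaching 50%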;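 note: 0% = median of the neutral control wells and 100% = twice that signal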
HSF1 inhib: HSF1 inhibitors in luciferase reporter cells, primary screen, cell-based, NIH3T3, luminescence. NIH3T3-HGL HSE-luciferase, MG132-induced, luminescence 8 h; hits give low values. activity change, negative = inhibition, % at 7.5 µM (by protocol). actives 0.77% (n = 300,000). AID 2098, 2009;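 active = more than half of replicate wells show activity change below -50%, luminescence cut by over half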;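 note: luciferase reports HSF-1 transcriptional activity via heat shock element; 0% = median of DMSO wells and -100% = zero luminescence signal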
Starred values were filed as active, the others as inactive; x = no result given; ! = not active in a repeat. Most compounds without a hit are left out; they make up all but 4.7% or so of the library.

SMILES	HSP90 refold inh	TROY signal inh	LMP1 NFkB inh	TWEAK Fn14 block	HSF-1 act	HSF1 inhib
COc1ccc(C(O)c2nc(-c3ccc4ccccc4c3)cs2)cc1 (stereo not given)	x	1.5	x	-22.9	x	x
CCCCOc1ccc(C(=O)Nc2ccc(N3CCN(C(=O)C(C)C)CC3)cc2)cc1	-0.7	23.2	11.7	59.0*	6.6	4.5
COc1cc(C2c3cc4c(cc3C(O)C3COCC23)OCO4)cc(OC)c1OC (stereo not given)	x	5.8	-0.6	1.2	x	x
CCn1ncc(CN2CCC(n3nccc3NC(=O)c3ccccc3Cl)CC2)c1C	x	-4.5	-0.7	0.4	x	x
CCOC(=O)N1CCN(C(=O)C[C@@H]2C[C@@]3(C(=O)OC)CCCCC=C3N(Cc3ccccc3)C2=O)CC1	x	-15.6	x	14.3	x	x
COc1ccc(N(CC(=O)NCCC2=CCCCC2)S(=O)(=O)c2ccccc2)cc1	-1.9	-7.7	3.5	1.7	97.3*	44.9
COc1ccc(C2=Nc3ccccc3NC(=O)C2N(C(=O)c2ccnc3ccccc23)c2ccccc2)cc1 (stereo not given)	x	-4.1	x	31.0	x	x
O=c1[nH]c(SCc2cccc(F)c2)nc2c1CCCC2	0.4	45.5	-6.2	21.4	62.6*	33.5
CC(C)Cn1c(N)c(C(=O)COC(=O)c2ccc([N+](=O)[O-])o2)c(=O)n(C)c1=O	3.7	19.5	-11.7	-18.7	66.9*	52.6
COc1ccc(-c2cn[nH]c2-c2ccc(OCc3ccc([N+](=O)[O-])cc3)cc2O)cc1	2.9	37.7	25.1	77.5*	-5.8	-13.7
COC(=O)c1cccc(CN2C(=O)C(C)Oc3ccc(C)cc32)c1 (stereo not given)	x	-2.5	x	-0.6	x	x
CCCS(=O)(=O)c1nc(S(=O)(=O)c2ccc(C)cc2)c(N2CCc3ccccc3C2)s1	-3.5	-1.2	-1.7	21.9	54.4*	25.2
C[C@H]1CN([C@@H](C)CO)C(=O)CCCn2nncc2CO[C@H]1CN(C)S(=O)(=O)c1ccc(-n2cccn2)cc1	x	-1.7	-3.2	22.2	x	x
NNc1nc2c(F)cccc2s1	5.7	68.5*	-23.8	62.1*	-45.0	-39.4
COc1ccc(OCCC(=O)Nc2cc(C)on2)cc1	-3.7	15.4	5.2	-2.3	-9.1	-8.1
O=C(O)c1ccc(Nc2ncnc3scc(-c4ccccc4)c23)cc1	2.1	17.5	-6.2	54.8*	-11.1	-5.6
O=C(Nc1ccc(Cl)cc1Cl)NC1CCN(S(=O)(=O)c2ccc(F)cc2)CC1	-3.3	51.7*	-6.9	-15.6	-13.3	-2.9
COc1ccc(C(C[N+](=O)[O-])C2(c3ccc(OC)c(OC)c3)C(=O)c3ccccc3C2=O)cc1 (stereo not given)	1.0	46.6	4.7	45.0	213.7*	146.2
CC(C)c1ccc(/C=C2\SC(=S)N(CCC(=O)N3CCCCC3CCO)C2=O)cc1 (stereo not given)	10.9	64.9*	27.9	87.1*	-3.8	0.3
CC(C)c1ccc(CC(=O)N2CCC2(C)C(=O)Nc2ccc3c(c2)OCO3)cc1 (stereo not given)	x	3.7	x	-10.7	x	x
O=C(Nc1cccc(-c2cnc3ccccc3n2)c1)c1ccco1	0.1	x	1.7	48.2	3.5	-1.6
Cn1c(NCCN2CCCC2)nc2cc(-c3ccccc3)sc2c1=O	x	-62.0	x	-33.6	x	x
COCCCN=C1NN=C(c2cc(C)n(Cc3ccco3)c2C)CS1	4.8	2.5	8.4	10.4	21.2	-8.4
CCCCNC(=O)c1cc(-c2ccc3c(c2)OCO3)on1	4.1	-48.0	-40.1	9.9	30.9	19.6
COc1ccccc1NC(=O)c1ccc(NC(=O)c2cc3c(s2)CCC3)cc1	1.2	30.7	11.4	58.7*	-14.8	-8.1
SMILES	HSP90 refold inh	TROY signal inh	LMP1 NFkB inh	TWEAK Fn14 block	HSF-1 act	HSF1 inhib
COC(=O)c1sc(NC(=O)c2cc3c(s2)CCCC3)nc1C	11.4	-10.3	-40.4	11.6	31.7	10.5
COc1ccc(C(=O)n2cnc3ccccc32)cc1	1.9	-5.2	8.8	78.0*	10.2	1.7
Cc1ncoc1C(=O)Nc1nccs1	-1.6	-0.1	-2.7	-14.1	-2.2	-3.5
COc1cccc(C(=O)CC(=O)C(=O)Nc2cc(OC)ccc2OC)c1	-6.0	-18.6	-2.3	21.2	-1.8	6.6
CCN(CC)c1ccc(C(=O)OCC(=O)Nc2ccccc2-c2ccccc2)cc1	-0.5	39.1	15.9	72.5*	x	x
O=c1cnc2ccccc2n1Cc1ccc(Br)cc1	-0.5	-60.4	-5.9	-15.8	38.9	10.3
CC(C)n1nnnc1C1c2ccccc2C(=O)N1Cc1cccnc1 (stereo not given)	x	10.6	x	2.5	x	x
Cc1nc2ccccc2c2oc(C(=O)NCC3COc4ccccc4O3)cc12 (stereo not given)	-2.4	73.2*	-0.4	92.6*	-4.3	-7.7
CC(C)(C)Cc1c(-c2ccc(Cl)cc2)nc2c(Cl)cc(C(F)(F)F)cn12	x	10.7	x	-0.3	x	x
CCCNC(=O)OC1CC2CC1[C@H]1CCCCN1C2=O (stereo not given in full)	x	-3.8	x	-2.2	x	x
COc1ccc(/C=C/C(=O)OCC(=O)NCc2ccco2)cc1OC	0.1	12.8	55.5*	16.7	-7.9	-7.3
COc1ccc(OC)c(-c2cc(C(=O)N/N=C/c3cc(OC)c(OC)cc3OC)c3ccccc3n2)c1	x	1.7	7.9	16.9	-72.4	-68.8*
Cc1csc(NC(=O)c2ccc(C)c([N+](=O)[O-])c2)n1	11.8	16.8	-17.5	68.2*	25.4	6.7
COc1cc(C)ccc1S(=O)(=O)NC(=O)Cn1nnc(COc2ccc3c(c2)CCCC3)c1C	x	-3.6	x	-4.7	x	x
COCCn1nnnc1C(c1ccc(OC)c(OC)c1)N1CCc2ccccc21 (stereo not given)	-2.2	18.8	-5.7	-15.3	14.7	7.0
Cc1cccc(C(=O)O/N=C(\N)Cc2cccc3ccccc23)c1	16.7*	-19.2	-7.8	-18.1	9.5	-1.2
COCCOC(=O)C1=C(C)NC2=C(C(=O)CC(C)(C)C2)C1c1ccc(N(C)C)cc1 (stereo not given)	-0.9	-3.5	-6.9	-10.9	4.7	12.1
CCn1c(=O)c2cc(C(=O)N(C)c3cc(C)ccc3OC)sc2c2ccccc21	1.5	3.4	-4.7	-26.2	15.1	8.1
CCOC(=O)[C@]12CCC=C1N(Cc1ccco1)C(=O)[C@H](CC(=O)N1CCN(C(=O)c3ccco3)CC1)C2	x	0.5	x	10.0	x	x
O=C(Nc1ccc(Oc2cccc(C(F)(F)F)c2)nc1)c1ccco1	1.1	7.7	6.2	14.2	14.1	-3.7
CCOC(=O)C1(C)CCCN(C(=O)c2cc(C)oc2C)C1 (stereo not given)	x	-6.9	x	19.7	x	x
COc1ccc(S(=O)(=O)NNC(=O)C2Cc3c(ccc4ccccc34)O2)cc1 (stereo not given)	-1.0	30.0	44.5*	28.6	4.5	-2.9
O=C(COc1ccc(Cl)cc1)Nc1nc(-c2ccc(S(=O)(=O)N3CCOCC3)cc2)cs1	-0.1	46.6	19.4	71.4*	21.5	10.4
